The results in this text go back to ChEMBL document CHEMBL3988442, “University of Dundee, Small-Polar-MMV Screening Library” (2021).

About 13,000 (27%) of roughly 48,000 compounds showed an effect of 50% or more. Some of the results follow.

This assay relates to Wolbachia pipientis. Nature of the assay: Anti-Wolbachia Cell-Based Screen. The format is functional. On the set-up: scale not given: in the data most compounds retested in dose-response had high values. The note with it: 5 µM.
With `O=C(Nc1cc(-c2ccncc2)no1)C1CCC1`, the “Percent Effect” value is listed as -23.1%.

Consider `O=C(c1cccnc1O)N1CCC2(CCCO2)CC1`, for which the “Percent Effect” value is reported as -3.936%. With `CCn1cc(N)c(-c2nnc3n2CCC3)n1`, the “Percent Effect” value came out at 92.6%. For the compound `Cc1nc(COCc2cnc3n2CCN(C)C3C)cs1.O=C(O)C(F)(F)F` (centres undefined), the “Percent Effect” value was 0.7983%. Consider `Cn1cc(C(=O)Nc2ccc3c(c2)CN(C(=O)C2CC2)CC3)nn1`, for which the “Percent Effect” value was 116.9%. With `Cn1cc(CN2CCC3(CC(=O)N(c4ccc5c(c4)OCO5)C3)C2)cn1.O=C(O)C(F)(F)F` (centres undefined), the “Percent Effect” value is given as -18.04%. Then `Cc1cc(C)c2nc(C)cc(C(=O)NCc3csc(N(C)C)n3)c2c1`, with -46.67%; and `CCCC(NC(=O)c1cc(C)ccc1C)c1nnn[nH]1` (centres undefined), with -4.44%; and `CCn1ccnc1CN1CCCN(C(=O)c2cccn2C)CC1`, with 1.946%. On to `O=C(NCc1cccnc1)Nc1ccn(CC(F)F)n1`, for which the “Percent Effect” value is on record as -3.627%. For the compound `Cc1n[nH]c(-c2ccc(NC(=O)C(C)(C)N3CCN(C)CC3)cc2)n1`, the “Percent Effect” value worked out at -11.99%.

For `CCOC(=O)c1cnn(-c2cc(C)ccn2)c1N`, the “Percent Effect” value was -12.86%.

Take `O=C1N(C2CCCCC2)C[C@H]2CN(C3CCC3)CCN12`: the “Percent Effect” value is -8.618%. The result for `O=C1C[C@H]2CC[C@@H](CN1)N2C(=O)CCc1ccccc1` reads 110.6%. With `Cc1ccc2oc(C(=O)N3CCc4nnc(N(C)C)cc4C3)cc2n1`, the “Percent Effect” value came to -8.128%. Turning to `CCS(=O)(=O)NCCNC(C)(C)c1nc(C)cs1`, the “Percent Effect” value turned out to be -9.016%.

Turning to `COCc1cncc2c1CCN(C(=O)c1ccc(C)o1)C2`, the “Percent Effect” value is reported as -6.966%.

As for `O=C([C@H]1CCCO1)N1CCc2ncnc(NC3CC3)c2CC1`, the “Percent Effect” value is reported as 1.456%.

Turning to `CC(C)Oc1ncccc1CNC(=O)NC(C)c1cccs1` (centres undefined), the “Percent Effect” value is on record as 104.4%. Consider `COc1ccc(-c2cc(C3CCOC3)c(C#N)c(N)n2)cn1` (centres undefined), for which the “Percent Effect” value is -5.09%. With `CSc1ccsc1C(=O)NS(=O)(=O)c1ccc(F)cc1`, the “Percent Effect” value was -34.42%. Then `Cn1nc(C2CCNC2)c2c(C(=O)NC3CC3)cc(C3CC3)nc21` (centres undefined), with 110%.

As for `O=C(NCc1ccccc1F)NC1CCCN(c2ncccn2)C1` (centres undefined), the “Percent Effect” value is recorded as 7.135%. In the case of `CSCCCN1CCC[C@]2(C(=O)O)CN(c3cnccn3)CC[C@@H]12`, the “Percent Effect” value turned out to be -18.46%. As for `CS(=O)(=O)N1CC[C@]2(C[C@@H](Oc3ccccn3)CO2)C1.O=C(O)C(F)(F)F`, the “Percent Effect” value was -15.23%. `O=c1ccc2c([nH]1)CCC(NCc1ccncc1)C2` (centres undefined): the “Percent Effect” value is recorded as 106.2%. Then `COc1ccc(Cc2cccc(C3CCN(C)CC3)n2)cc1`, with -4.713%. With `Cc1n[nH]c(C)c1C1CCCN1C(=O)NCCSC(C)(C)C` (centres undefined), the “Percent Effect” value is given as -9.308%. The result for `CC(Cc1ccco1)NS(=O)(=O)N1CCCCCC1` (centres undefined) reads -8.82%; that for `Cc1cc(CC(C)NC(=O)COc2ccc(F)cc2F)[nH]n1` (centres undefined), 17.04%; that for `CCc1ccc(C(=O)N2CCCC3(CCCC(=O)N3C)C2)cc1` (centres undefined), 97.96%. Then `CC(C)c1nc2c(n1C)CCN(CC(=O)NCc1ccccn1)C2`, with -5.66%; and `CCN(Cc1c(F)cccc1F)Cn1nc(C)c2c(C)onc2c1=O`, with 127.8%.

As to `O=C(Cc1ccc(F)cc1)NCCc1ccoc1`, the “Percent Effect” value was 13.31%. Then `CCN(Cc1noc(CC(C)C)n1)Cc1ccccc1C`, with 1.611%; and `O=C(N[C@@H]1CCC[C@@H](n2ccnc2)[C@@H]1O)c1ccc2c(c1)CCCC2`, with 113.7%; and `Cn1cccc1CN1CCC2(CCCN(C(=O)Cc3cccnc3)C2)C1` (centres undefined), with 5.928%.

As to `CCn1nc(C)cc1S(=O)(=O)N1CCC2(CC(=O)NC2=O)C1` (centres undefined), the “Percent Effect” value was -2.488%. As to `Cc1cscc1C(=O)N1CCCC1CC(=O)c1cnn(C)c1` (centres undefined), the “Percent Effect” value was found to be 127.4%.

Turning to `Cc1cc(CN(CC(N)=O)CC(C)C)on1`, the “Percent Effect” value is reported as -7.292%. The result for `O=C1C[C@H]2CC[C@@H](CN1)N2C(=O)CCCc1ccc(Cl)cc1` reads 109.6%. As to `CC(C)S(=O)(=O)NC(=O)CC(c1ccccc1)C(F)(F)F` (centres undefined), the “Percent Effect” value is reported as 0.6807%. In the case of `O=C(NCCC(=O)N1CCCCCCC1)c1ccoc1`, the “Percent Effect” value was found to be 130.7%. On to `NC(=O)N1CCCC1COC(=O)c1cc(F)ccc1F` (centres undefined), for which the “Percent Effect” value was -4.772%. The result for `CN(Cc1noc(C(C)(C)C)n1)C1CCCN(c2cccnn2)C1` (centres undefined) reads 102.2%; that for `CCCC(NC(=O)c1ccccn1)c1nnc2ccccn12` (centres undefined), 4.889%; that for `Cc1cnc(-c2nc(O)c3c(n2)CN(C(=O)C2CCCO2)CC3)cn1` (centres undefined), 141.1%.

Take `Cc1ccc(N2CC[C@@H]3[C@@H]2CCN3C(=O)Cc2cccs2)nn1.O=C(O)C(F)(F)F`: the “Percent Effect” value turned out to be 109.8%.

`Fc1cnc(N2CCC3(CC2)CN(Cc2ccccn2)CCO3)nc1.O=C(O)C(F)(F)F.O=C(O)C(F)(F)F`: the “Percent Effect” value is 3.828%. With `COc1ccc(CNC(=O)c2ccc(=O)n(C)c2)cc1C`, the “Percent Effect” value stood at -12.06%.

Consider `COCCCC(=O)N1CC(=O)Nc2cc(Br)ccc21`, for which the “Percent Effect” value is -0.04468%. Regarding `Cc1ccc(CN2CCC3(CC2)CC(NC(=O)c2ccccn2)CO3)o1` (centres undefined), the “Percent Effect” value is -7.485%.

With `CNC(=O)c1cccc(NC(=O)CN2CCN(S(C)(=O)=O)CC2)c1`, the “Percent Effect” value came out at 1.111%.

As for `O=C1CC[C@H]2CN(c3ncccc3F)CC[C@H]2N1CCc1ccccc1`, the “Percent Effect” value is on record as 4.939%. As for `CCCN1CCC(CC(=O)N(C)CC(=O)c2ccc(O)cc2)CC1`, the “Percent Effect” value is -25.77%. For the compound `CCC(NC(=O)c1c(C(=O)O)cnn1C)c1ccc(C)cc1C` (centres undefined), the “Percent Effect” value is reported as 109.1%.

Regarding `COC(=O)c1cccc(C2CNCCN2C)c1` (centres undefined), the “Percent Effect” value is given as 77.97%.

As to `Cc1cc(=O)n(CCNS(=O)(=O)c2ccccc2)cn1`, the “Percent Effect” value came to 113.1%.

With `CCOCCNc1nc(C2CCCC2)nc2c1cnn2C`, the “Percent Effect” value was -2.506%. `CCC(=O)c1ccc(OCC(=O)NC(C)c2ncnn2CC)cc1` (centres undefined): the “Percent Effect” value is on record as -19.04%. Regarding `Cc1ccccc1C(C)NC(=O)CN1CCN(Cc2ccc(Br)s2)CC1` (centres undefined), the “Percent Effect” value is on record as 1.299%. The result for `O=C(O)C(F)(F)F.O=S(=O)(C1CC1)N1CCc2ncnc(N3CCCC3)c2CC1` reads 105.6%; that for `Cn1ccnc1CN1CCC(CCC(=O)Nc2ccccc2Cl)CC1`, 11.71%; that for `CCn1ncnc1C(C)NC(=O)Cc1cc2c(cc1Cl)OCCO2` (centres undefined), 1.538%.

In the case of `CCCNC(=O)C[S+]([O-])Cc1csc(C2CCCCC2)n1` (centres undefined), the “Percent Effect” value was determined as 9.015%. Take `NC(=O)c1ccccc1Oc1cccc(C2CCCNC2)n1` (centres undefined): the “Percent Effect” value stood at 178.3%. Consider `N#Cc1cccc(CN2C[C@@H](F)[C@@H](OCc3nc4cnccc4[nH]3)C2)c1`, for which the “Percent Effect” value is on record as -8.923%.

In the case of `O=C(NC1CCCN(c2ccccc2Cl)C1)c1ccc(=O)[nH]n1` (centres undefined), the “Percent Effect” value is given as 90.33%.

For `CC(=O)NC1CCc2ccc(S(=O)(=O)NCc3ncccc3C)cc21` (centres undefined), the “Percent Effect” value is reported as 37.01%.

Consider `COCC(=O)N1CCCC(c2cc(C(F)F)n3ncnc3n2)C1.Cl` (centres undefined), for which the “Percent Effect” value turned out to be 109.8%. Then `CNC(=O)c1n[nH]c2c1C(c1cccc3[nH]ccc13)CC(=O)N2` (centres undefined), with 8.838%; and `CS(=O)(=O)CCCC(=O)N1CCN(CC2CC2)c2ccccc21`, with -17.42%; and `Cc1nc(O)cc(CN2C[C@H](NS(=O)(=O)N(C)C)[C@@H](C3CC3)C2)n1`, with -8.548%. For the compound `C=C(C)COc1cccc(C(=O)N(C)C(C)c2c(C)n[nH]c2C)c1` (centres undefined), the “Percent Effect” value is recorded as -12.59%. With `CC(C)CNC(=O)CN(CC(=O)NCC(C)C)S(C)(=O)=O`, the “Percent Effect” value was determined as 89.59%.

As to `CC(=O)N1CC[C@H]2CC(=O)N(C3CC3)CC[C@H]2C1`, the “Percent Effect” value is listed as -2.772%. For the compound `CCN1CCOCC12CCN(c1nccs1)CC2.O=C(O)C(F)(F)F`, the “Percent Effect” value was found to be -65.58%.

For the compound `COc1ncc(CN(CCN(C)C)Cc2ccc(C)s2)cn1`, the “Percent Effect” value was determined as 7.179%. The result for `O=C(NC1CCCc2nc(N3CCOCC3)ncc21)C1CCCCC1` (centres undefined) reads 91.3%; that for `CN(C)CCNC(=O)c1cc2n(n1)CCN(C(=O)c1ccc[nH]1)C2`, -27.47%. For the compound `Cc1n[nH]c(C)c1C1COCCN1C(=O)c1cc(Cl)c[nH]1` (centres undefined), the “Percent Effect” value is listed as -20.41%. Consider `O=C1CCN(C(=O)C2(c3ccc(F)cc3)CCCC2)CCN1`, for which the “Percent Effect” value turned out to be -16.8%. With `CCC1CN(Cc2nnc(C3CC3)o2)CCC(=O)N1Cc1ccccc1` (centres undefined), the “Percent Effect” value is 1.6%. The result for `Cc1nc(CNC(=O)NCCc2ccc(N(C)C)cc2)cs1` reads 2.73%.

Take `CN(C)C(=O)COC[C@@]12CCC[C@@H]1CN(C1CCCC1)C2.O=C(O)C(F)(F)F`: the “Percent Effect” value is reported as -10.47%. The result for `CCCS(=O)(=O)NC(=O)c1ccc(CC)o1` reads -1.389%. As for `Cc1cnc(CCNC(Cc2ccncc2)C(F)(F)F)s1` (centres undefined), the “Percent Effect” value was 4.089%. Regarding `O=C(O)CSc1nnc(-c2ccn[nH]2)n1-c1cccc(C(F)(F)F)c1`, the “Percent Effect” value is given as -2.54%.

Turning to `Cn1cc(C(=O)Nc2ccc3c(c2)CN(C(=O)c2ccco2)CC3)nn1`, the “Percent Effect” value was 12.57%.

In the case of `CC(C)OCCOCc1cccc(NC(=O)N2CCCC(O)C2)c1` (centres undefined), the “Percent Effect” value is on record as -8.695%. Take `Cc1nc(CN2CCC3(CC2)CC(=O)N(C)c2ccccc23)cs1.O=C(O)C(F)(F)F`: the “Percent Effect” value amounted to -15.31%. Turning to `CN(C)C(=O)Cc1nc(CN2CCCCC2Cn2cncn2)cs1` (centres undefined), the “Percent Effect” value is -10.91%. For the compound `Cc1cnn(CC2CCCN2CC(=O)N(C)Cc2ccco2)c1` (centres undefined), the “Percent Effect” value is recorded as -7.327%. As for `CC(C)N(CCNc1nc(C2CCCC2)nc2c1cnn2C)C(C)C`, the “Percent Effect” value is -18.52%.

On to `CNS(=O)(=O)c1ccc(C(=O)N2CCCCC2c2ccc(C)cc2)o1` (centres undefined), for which the “Percent Effect” value is recorded as 124%.

Turning to `CN1CCN(CCO)C(=O)C12CCN(c1nccs1)CC2`, the “Percent Effect” value is given as 3.933%. In the case of `CCCN(CCOC)C(=O)c1cc(Cn2c(C)nc3ccccc32)[nH]n1`, the “Percent Effect” value is recorded as 142.8%. Consider `CNC(=O)C1CCN(c2nc3nc[nH]c(=O)c3s2)CC1`, for which the “Percent Effect” value is given as 82.12%.

As to `COC[C@@]12CCO[C@@H]1CCN(Cc1sccc1C)C2.O=C(O)C(F)(F)F`, the “Percent Effect” value was 9.781%.
